Compounds with a hit are over-represented: about 19% of the library has one in this group of screens.
HT1080-NT tox = qHTS for induction of synthetic lethality in tumor cells producing 2HG: qHTS for the HT-1080-NT fibrosarcoma cell line; AID 686970, 2013; 360,000 compounds, 1.6% hits; HT-1080-NT fibrosarcoma viability, CellTiter-Glo ATP luminescence, 48 h; Potency, µM (highest dose often 46.1 µM), hits mostly cytotoxic;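 also: NT is the 2HG producing partner of a matched IDH1 knockdown line; nearly all actives have a fitted effect of over 55% in size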
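Read-out is CellTiter-Glo luminescence after 10 minutes at room temperature, following 48 hours' compound treatment of HT-1080-NT cells (750 cells/well, RPMI, 5% FBS, 37 degrees C).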
DT40 TDP1 CPT = qHTS for Inhibitors of human tyrosyl-DNA phosphodiesterase 1 (TDP1): qHTS in cells in presence of CPT; chicken DT40 Tdp1-/-;hTDP1 cells + 20 nM CPT, ATP luminescence, 48 h; Potency, µM (titrated, usually from 46.2 µM), actives largely listed as inhibitors; 420,000 compounds, 12% hits; AID 686979, 2013; also: nearly all actives have a fitted effect of over 55% in size
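Chicken DT40 Tdp1-/- cells stably complemented with human TDP1 were seeded at 400 cells/well in medium containing 20 nM camptothecin, exposed to pin-transferred compounds, and grown at 37 °C for at least 48 hr. Viability was read as ATP luminescence.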
HT1080 IDH1KD tx = qHTS for induction of synthetic lethality in tumor cells producing 2HG: qHTS for the HT-1080-IDH1KD cell line; AID 686971, 2013; HT-1080 IDH1 knockdown viability, ATP luminescence, 48 h; Potency, µM (top dose mostly 46.1 µM), most hits filed as cytotoxic; 360,000 compounds, 2% hits
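Luminescent ATP read-out (CellTiter-Glo, 10 min at room temperature) after 48 h compound exposure at 37 °C gave viability of IDH1-knockdown HT-1080 cells. Activity was normalised to DMSO and cell-free wells, then fitted as concentration-response curves.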
DT40 TDP1 no CPT = qHTS for Inhibitors of human tyrosyl-DNA phosphodiesterase 1 (TDP1): qHTS in cells in absence of CPT. 420,000 compounds, 15% hits. Potency, µM (top dose mostly 46.2 µM), usual class: inhibitors. DT40 Tdp1-/- hTDP1 cells, no CPT, ATP luminescence, 48 h; also: nearly all actives have a fitted effect of over 55% in size
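Chicken DT40 Tdp1-/- cells complemented with human TDP1, screened without camptothecin (DMSO vehicle only), 400 cells/well. Compounds pin-transferred, cells incubated at 37 °C for at least 48 hr. Growth read as ATP-dependent luminescence (CellTiter-Glo, 30 min at RT).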
KB-V1 cytotox = qHTS assay for MDR1-selective chemotherapeutics: Primary screen using the drug-selected MDR subline cells KB-V1. KB-V1 MDR cells viability, CellTiter-Glo, 72 h. Potency, µM (top dose mostly 46.1 µM), most hits filed as cytotoxic. 400,000 compounds, 3.4% hits. AID 1347076, 2019; also: nearly all actives have a fitted effect of over 60% in size
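KB-V1 cells (P-gp-expressing MDR subline of KB-3-1) in phenol-red-free DMEM with 10% FBS were exposed to library compounds over a concentration series for 72 h at 37 degrees C. Viability read by CellTiter-Glo luminescence; concentration-effect curves fitted after normalization.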
KB-3-1 tox = qHTS assay for MDR1-selective chemotherapeutics: Primary screen using the parental adenocarcinoma cell KB-3-1; KB-3-1 viability, CellTiter-Glo ATP luminescence, 72 h; Potency, µM (top dose mostly 46.1 µM), actives largely listed as cytotoxic; 400,000 compounds, 1.4% hits; AID 1347075, 2019; also: nearly all actives have a fitted effect of over 60% in size
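Screening of KB-3-1 cells (DMEM, 10% FBS, phenol-red free) ran from lowest to highest compound concentration; after 72 h at 37 °C viability was read luminescently and curves fitted.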
Large screens that a line does not name were inactive. Calls follow the shape of the dose curve; as a rule, active = well fitted curve in the direction sought with a large enough effect; inconclusive = small, poorly fitted or top-dose-only effect, or another doubt; inactive = no such curve, though single readings can be large; an effect the other way counts as inactive or inconclusive.

Cc1cc(N/N=C/c2ccc(N(C)C)cc2)c2ccccc2n1	DT40 TDP1 no CPT inconclusive
CC(C(=O)Nc1ccc(Cl)cc1)N1C(=O)NC2(CCCC2)C1=O (stereo unspecified)	DT40 TDP1 CPT inconclusive, DT40 TDP1 no CPT 21µM
CC(C)[C@@H](COc1ccccc1)N1CCN(Cc2ccccc2)CCC1=O	DT40 TDP1 CPT 11µM, DT40 TDP1 no CPT inconclusive, KB-V1 cytotox inconclusive
COC(=O)c1cc(C)nc2c1c(=O)nc(SCc1ccccc1F)n2C1CC1	none (no result: HT1080-NT tox, HT1080 IDH1KD tx)
Cc1noc(C)c1CSCC(=O)Nc1nc2c(F)cc(F)cc2s1	DT40 TDP1 CPT inconclusive, DT40 TDP1 no CPT 23µM
COC(=O)c1ccc(C2c3c(-c4ccccc4O)n[nH]c3C(=O)N2Cc2cccnc2)cc1 (stereo unspecified)	DT40 TDP1 CPT inconclusive, DT40 TDP1 no CPT inconclusive, KB-V1 cytotox inconclusive (no result: HT1080-NT tox, HT1080 IDH1KD tx)
COc1ccc(C(=O)CC(C(=O)O)c2ccc3c(c2)OCO3)cc1OC (stereo unspecified)	none
Cc1nc(-c2ccccc2)sc1CCNS(=O)(=O)c1ccccc1	KB-V1 cytotox inconclusive (no result: HT1080-NT tox, DT40 TDP1 CPT, HT1080 IDH1KD tx, DT40 TDP1 no CPT)
O=C(N/N=C/c1cccnc1)C(O)c1ccccc1 (stereo unspecified)	none
Cc1ccc(C(=O)N2CCN(c3ccc([N+](=O)[O-])c(NCc4ccco4)c3)CC2)cc1	DT40 TDP1 CPT inconclusive, DT40 TDP1 no CPT 16.4µM
CCOc1cc(/C=C2\CN(CC)C/C(=C\c3ccc(O)c(OCC)c3)C2=O)ccc1O	HT1080-NT tox 2.6µM, DT40 TDP1 CPT 5.2µM, HT1080 IDH1KD tx 2.9µM, DT40 TDP1 no CPT 4.1µM, KB-V1 cytotox inconclusive, KB-3-1 tox inconclusive
Cc1onc(-c2ccccc2)c1C(=O)N/N=C/c1cc2c(cc1Br)OCO2	DT40 TDP1 CPT inconclusive, DT40 TDP1 no CPT 26µM
CCN1CCN(Cc2ccc(OC)c(OCc3ccccc3)c2)CC1	DT40 TDP1 no CPT inconclusive
Cc1cc2nc3c(nc2cc1C)CCCC3	none
CNc1cccc(-c2cccc(O)c2)n1	none
COc1ccc(CCN2CN(S(=O)(=O)c3ccccc3)c3nc4ccccc4nc32)cc1	DT40 TDP1 CPT inconclusive, DT40 TDP1 no CPT 18µM, KB-V1 cytotox inconclusive
O=C1NC[C@@H](c2ccccc2)OC(=O)[C@@H](Cc2ccc(F)cc2)CC/C=C/C[C@H]1CC(=O)N(CCO)Cc1ccccc1	HT1080-NT tox inconclusive, DT40 TDP1 CPT 13µM, DT40 TDP1 no CPT 18µM, KB-V1 cytotox inconclusive, KB-3-1 tox inconclusive (no result: HT1080 IDH1KD tx)
Cc1ccccc1-n1ncc2c(SCC(=O)N3c4ccccc4CC3C)ncnc21 (stereo unspecified)	HT1080-NT tox inconclusive, DT40 TDP1 CPT 29µM, HT1080 IDH1KD tx inconclusive, DT40 TDP1 no CPT 20µM, KB-V1 cytotox 9.2µM
Nc1nc(-c2ccccc2)cn1/N=C/c1ccccc1	HT1080-NT tox inconclusive, DT40 TDP1 CPT inconclusive, HT1080 IDH1KD tx inconclusive, DT40 TDP1 no CPT 23µM
CCOCCCNC(=O)CN1C(=O)c2ccccc2Sc2ncccc21	none
CCN1C/C(=C/c2cccc([N+](=O)[O-])c2)C(=O)/C(=C/c2cccc([N+](=O)[O-])c2)C1	HT1080-NT tox 4.1µM, DT40 TDP1 CPT 0.58µM, HT1080 IDH1KD tx 3.3µM, DT40 TDP1 no CPT 0.73µM, KB-V1 cytotox inconclusive
Cc1cccc(C)c1NC(=O)C(c1ccncc1)n1c(=O)c(-c2ccco2)nc2ccccc21 (stereo unspecified)	DT40 TDP1 no CPT inconclusive
S=C(NCc1ccco1)NCc1ccco1	DT40 TDP1 CPT inconclusive, DT40 TDP1 no CPT 25.9µM
CCc1ccc2ncc3c(-c4ccc(C)cc4)nn(CC(=O)Nc4ccc(C)cc4)c3c2c1	none (no result: HT1080-NT tox, HT1080 IDH1KD tx)
